aSyn UTR act: Activators via SNCA 5'UTR binding, MLPCN. alpha-synuclein 5'UTR reporter, activators screen. activity score, % (tested at 7.5 µM), hits read low. hit rate 7.1% among 300,000. AID 1814; in the data active = activity score below about -60%
A number is an active result; 0 = inactive. Only a sample is shown.

SMILES	aSyn UTR act
CC1(C)OC(=CC=Nc2ccc(Cl)cc2)OC1(C)C	0
CCOc1ccc2nc(NC(=O)c3cnc(C)cn3)sc2c1	-68
CCN(CC)c1ccc(N=Cc2c(C)[nH]c3ccccc23)cc1	0
COc1ccc(/C(N)=N/OC(=O)c2ccc(C)c([N+](=O)[O-])c2)cc1OC	-126
N=C1SCC(=O)N1c1nc(-c2ccccc2)cs1	-159
Nc1n[nH]c(N)c1N=Nc1ccc(Cl)cc1Cl	-74
O=C(N/N=C/c1ccccc1F)c1cccc2ccccc12	-87.3
O=C1C=C(c2ccccc2)C[C@H](c2cccs2)[C@H]1n1nnc([N+](=O)[O-])n1	0
COC(=O)c1ccc(NC(=O)c2ccc3nsnc3c2)cc1	-111
O=C(c1cc(-c2cccc(Cl)c2)on1)N1CCOCC1	-171
COc1ccc(/C=C/C(=O)Nc2cc(C)nn2-c2nc3ccccc3[nH]2)cc1	-84.9
Cc1ccc(NC(=O)CNCc2ccccc2Cl)cc1S(=O)(=O)N(C)C	-72
O=C(c1ccc2nc(Cc3ccccc3F)oc2c1)N1CCCC1	-150
O=C1c2ccccc2C(=O)C1c1ccccn1	-105
C/C(=N/NC(=O)c1ccncc1)c1ccc(NC(=O)c2ccc(Cl)cc2Cl)cc1	-185
COC(=O)c1ccc(C2OCC(C)(C)CO2)cc1	-135
CC(/C=N/Nc1ccc2nncn2n1)=C\c1ccccc1	-71.9
c1ccc(Nc2ccccc2Nc2ccccn2)nc1	-63
O=C(Nc1sc2c(c1C(=O)O)CCCC2)c1ccc(F)cc1	-94
O=C(O)[C@@H]1CCCC[C@@H]1C(=O)N1CCc2ccccc2C1CN1C(=O)c2ccccc2C1=O (some centres undefined)	0
Oc1ccccc1CNc1cnc2ccccc2c1	-260
Cc1occc1C(=O)N/N=C/c1cccc2ccccc12	-200
Cc1nc2ccc(NC(=O)N(C)c3ccccc3)cc2s1	-119.5
Cc1ccc(-c2nc(-c3nccc4ccccc34)oc2-c2ccccc2)cc1	-137
O=C(Nc1ccc2c(c1)Cc1ccccc1-2)c1cccnc1	-121.7
SMILES	aSyn UTR act
COc1ccccc1/C=C/C(=O)Nc1ccc2c(c1)OCCO2	-145
Cc1ccc(S(=O)(=O)n2nc(-c3ccc(Cl)cc3)nc2NCc2ccco2)cc1	-96
O=C(CN1CC(=O)Nc2ccccc21)Nc1ccc(F)c(F)c1	-94.3
CN(C(=O)Nc1ccc(Cl)cc1Cl)C1CCCC1	-118.1
O=[N+]([O-])c1ccc(/C=N/N/C(=N/c2ccccn2)c2ccccn2)cc1	-125
COCCN1Cc2cccc(C(=O)Nc3cccc(-c4nc5ccccc5[nH]4)c3)c2C1=O	-79.6
CCOC(=O)c1ccc(Nc2nc(C)cc(C)n2)cc1	-104
COC(=O)c1ccc(NC(=O)Nc2cccc(F)c2)cc1	-206
O=C(/C=C/c1ccco1)c1ccccc1O	-65
Cc1ccc2c(CN3CCC(C)CC3)cc(=O)oc2c1	-150
O=C(Nc1ccc(NC(=O)C2CC2)nc1)c1ccco1	-121
Cc1ccc(-c2cnn(-c3cccc(C(F)(F)F)c3)c2N)cc1	-147
Cc1ccc(NC(=O)OC(C)CNC(=O)Oc2cccc(C)c2)cc1 (centres undefined)	-93.0
Cc1nn(-c2ccccc2)c2sc(C(=O)NC3CC3)cc12	-100
COc1cccc(C(=O)Nc2ccc(C)cc2)c1	-127
Nc1ccc2nc(SCc3ccccc3F)sc2c1	-203
Cc1ccc(Nc2nc(N)nc(CC#N)n2)cc1	-117.6
O=C(Nc1ccc(Cl)c(Cl)c1)c1ccncc1	-149.0
NC(=O)C1=C[C@H](c2ccccc2)C[C@H](OCc2ccc(CO)cc2)O1	-67
CC(C)(C)c1ccc(CN2C3=NCCCN3c3ccccc32)cc1	-62
COc1cccc(NC(=O)C2=COCCO2)c1	-64
CC(=O)Nc1ccccc1/C=C/c1ccc2c(C)ccc(O)c2n1	-64
CC1(C(=O)OCC(=O)Nc2ccccc2)CC1(Cl)Cl (centres undefined)	-69
COc1ccc(OCCCn2cc(/C=C3/C(=N)N4C=C(C)SC4=NC3=O)c3ccccc32)cc1	-70
Cc1ccc(COc2ccccc2C(=S)N2CCCC2)cc1	-76
SMILES	aSyn UTR act
Cc1ccc(NC(=O)c2ccc3nsnc3c2)c(C)c1	-102
COc1ccc(C(=O)CCNc2ccc(F)cc2)cc1	-114.2
CC(=O)c1cccc(NC(=S)NC(=O)c2cncc(Br)c2)c1	-108.9
CC(C)(C)c1ccc(C(=O)N/N=C/c2cccc(Cl)c2)cc1	-89.4
Cc1ccc(-n2c(C)cc(/C=c3/sc4nc5ccccc5n4c3=O)c2C)cc1	0
O=[N+]([O-])/C(C(Cl)=C(Cl)Cl)=C(\Sc1ccccc1)N1CCCCC1	-115.9
CC1CC1C(=O)OCc1cc(=O)n2cc(Br)ccc2n1 (centres undefined)	-148.0
CC(C)Cc1cc(C(=O)NCc2ccco2)no1	-92
COCCOC(=O)c1[nH]c2c(c1C)C(=O)CC(c1ccccc1)C2 (centres undefined)	0
CC(=O)c1ccc(NC(=O)CCOc2cc(C)ccc2C)cc1	-91
N#C/C(=C/c1ccc(N2CCCC2)c([N+](=O)[O-])c1)c1nc2ccccc2[nH]1	-78
Cc1cc(NC(=O)c2ccccc2F)ncc1NC(=O)c1cccs1	-63
COCCn1c(C)cc(C2=NNC(=Nc3ccccc3)SC2)c1C	-79.3
O=C(CSc1ncn[nH]1)Nc1nc(-c2ccccc2)ns1	-62.9
CC(C)CN1C(=O)c2ccc(NC(=O)c3cccs3)cc2C1=O	-129
COc1cccc(COc2ccc3c(C)cc(=O)oc3c2)c1	-164.5
Cc1c2ccccc2nc2c(F)c(N(C)C)c(F)c(F)c12	-78
CC[C@@H](C(=O)[C@@H](C)[C@@H](O)[C@H](C)CCc1ccc(C)c(O)c1C(=O)O)[C@H]1O[C@](CC)([C@H]2CC[C@](O)(CC)[C@H](C)O2)C[C@@H]1C	0
CC(C)(C)c1ccc(SCCc2ccccn2)cc1	-127
COc1ccc(/C=C2\C(=O)NCC(=O)N2Cc2ccccc2)cc1	-62
CSCC(=O)N1CCc2ccc(NC(=O)c3ccccc3Cl)cc2C1	-117.4
Cc1ccc(C)c(/C=N/Nc2nc3ccccc3c(=O)n2O)c1	-85
O=C(Nc1ccc(NC(=O)C2CCCCC2)nc1)c1ccco1	-101
COc1ccc(OCCSc2ncnc3nc[nH]c23)cc1	-81
CCCC(=O)N1CCCC(C(=O)c2cccc(OC(C)C)c2)C1 (centres undefined)	-80.1
SMILES	aSyn UTR act
O=C(/C=C/c1ccccc1)Nc1cccc(C(=O)O)c1	0
O=C(NC1CCCC1)C(c1ccncc1)N(Cc1ccco1)C(=O)c1ccc(-c2ccccc2)[nH]1 (centres undefined)	-68
C/C(=N\Nc1nc(C(C)(C)C)cs1)c1ccc(O)cc1	-107.3
COc1ccccc1NC(=O)Nc1nnc(C(C)C)s1	-81
Cc1sc(NC(=O)C2C3CCC(O3)C2C(=O)O)nc1-c1ccc(CC(C)C)cc1 (centres undefined)	-139.2
CC(=O)c1ccc(NC(=O)C2CCN(S(=O)(=O)c3cccs3)CC2)cc1	-80
CNc1ncc(C(=O)c2ccc(Cl)cc2)s1	-124
CC(c1ccccn1)N(C)C(=O)c1ccc2nc(Cc3ccccc3F)oc2c1 (centres undefined)	-102
COc1ccc(/C=C/C2=NN(C)C(=O)CC2)cc1	-119.7
O=C(Nc1ccc(Cl)c(Cl)c1)C1=Cc2ccccc2OC1	-202.3
COc1ccc(SCC(=O)c2cc(C)c(OC(=S)N(C)C)c(C)c2)cc1	-82
O=C(NCc1ccco1)c1ccc(Cn2c(=O)c3ccccc3n(Cc3cccc(Cl)c3)c2=O)cc1	0
Cc1cc(C)cc(C(=O)N2CC(=O)Nc3ccccc32)c1	0
Fc1ccccc1-c1nc(-c2ccncc2)no1	-116
Cc1ccc(C(=O)NCCC(=O)N2CCOCC2)cc1	-101
O=C(CSCc1ccccc1)N=Nc1c(O)[nH]c2ccccc12	-79

From PubChem BioAssay
